# Screening data deposited in PubChem BioAssay by National Center for Advancing Translational Sciences (NCATS).
# Pf growth 96h: P. falciparum growth inhibition at 96 hours; Potency, µM (titrated, usually from 28.7 µM), for the others: at the top dose activity change, negative = inhibition, usual class: inhibitors; 320,000 tested, 6.9% active; AID 504834; P. falciparum luciferase reporter growth, 96 h; further: on the % scale 0 is the no-effect control and ±100 the full control effect
#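 Two-generation exposure (96 h) targets delayed-death phenotype. Reporter parasites carrying integrated firefly luciferase, in red cells at 2% hematocrit and 0.05% parasitemia final, kept at 37 C, 5% CO2; luminescence loss indicates inhibition.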
# NS1 inh: influenza NS1 inhibition | 270,000 tested, 0.4% active | Potency, µM (titrated, usually from 46.1 µM), without a hit: at the top dose activity, positive = more growth; calls by dose curve; further: actives are rising curves; nearly all actives have a fitted effect of over 50% in size
#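 OD600 was taken as the measure of yeast growth restored by compound in an NS1-expressing S. cerevisiae strain. Cells had been washed out of glucose medium and diluted 1:100 into galactose -URA medium, pH 6.0.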
# Pf growth 48h: P. falciparum growth inhibition at 48 hours (one generation). P. falciparum luciferase growth in erythrocytes, 48 h. Potency, µM (highest dose often 28.7 µM), inactives show at the top dose activity change, negative = inhibition, hits mostly inhibitors. 310,000 tested, 5.9% active; further: on the % scale 0 is the no-effect control and ±100 the full control effect
#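 Erythrocytes infected with P. falciparum carrying an integrated firefly luciferase reporter (2% hematocrit, 0.1% parasitemia final) were exposed to compounds in RPMI 1640 with 0.5% Albumax at 37 C, 5% CO2. Growth inhibition was scored as reduced luminescence.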
# SARS PLP yeast: inhibitors of SARS-CoV papain-like protease in yeast. S. cerevisiae expressing SARS-CoV PLpro, growth rescue. Potency, µM (titrated, usually from 32.9 µM), without a hit: at the top dose activity, positive = growth rescue, usual class: activators. 330,000 tested, 0.19% active; calls by dose curve; further: 0% is about no effect; nearly all actives have a fitted effect of over 55% in size
# * marks the source's active call; other numbers are inactive results; ? = inconclusive; nt = no result shown. Sampled rows, rich in hits. Any-hit rate of the full collection: about 10%. Unless noted, the call rests on the fitted dose curve; in most records, active means well fitted inhibition curve with a large enough effect; inconclusive means small, poorly fitted or top-dose-only effect, or another doubt; inactive means no such curve, though single readings can be large or run the other way. Potency means the concentration at half of the fitted maximal effect.
SMILES,Pf growth 96h,NS1 inh,Pf growth 48h,SARS PLP yeast
CCOC(=O)CC(NC(=O)c1cccc2c1C(=O)N(Cc1cccnc1)C2)c1ccc(OC(C)C)cc1 (configuration not stated),?,nt,9.3µM*,0%
N#Cc1ccc(Oc2cccc3cccnc23)c([N+](=O)[O-])c1,5%,2%,12%,-1%
COc1ccc2c(c1)-c1c(sn(-c3ccc(OC)c(OC)c3)c1=S)C(C)(C)N2,10µM*,-13%,?,-3%
CCN(CC)CC(=O)c1c[nH]c2ccccc12,2.9µM*,-6%,-10%,-9%
Nc1c(N(CCC2=CCCCC2)C(=O)c2ccc([N+](=O)[O-])o2)c(=O)[nH]c(=O)n1Cc1ccccc1,?,nt,10µM*,1%
COc1ccc(C(CNc2ccc(S(=O)(=O)N3CCN(C)CC3)cc2[N+](=O)[O-])N(C)C)cc1 (configuration not stated),11%,nt,1%,4%
Cc1ccc(C(=O)NNC(=O)CSc2n[nH]c(-c3cccnc3)n2)cc1,20%,8%,33%,-2%
CCCCOCCCNS(=O)(=O)c1ccccc1,24%,8%,-15%,0%
CCCCCCCCCCCCCCCC[N+](C)(C)Cc1ccccc1,3µM*,nt,1.7µM*,nt
CC(Sc1ncccn1)C(=O)NC1(C#N)CCCCC1 (configuration not stated),-23%,nt,-7%,-10%
O=C(COc1cccc(C(F)(F)F)c1)NCC(c1cccs1)N1CCOCC1 (configuration not stated),15µM*,nt,13µM*,13%
COc1ccc(CNC(=O)[C@H](C)NC(=O)N2CCn3c2nc2ccccc23)cc1,22%,-6%,10%,1%
O=C(Cc1cccc2ccccc12)N/N=C/c1ccncc1,10µM*,-4%,0%,0%
CC(C)(C)c1ccc(S(=O)(=O)N2CCC(c3nc4ccc(Cl)cc4[nH]3)CC2)cc1,-4%,-2%,12µM*,-13%
Cc1ccc(C(=O)N2CCCC(Nc3ccc(F)c(F)c3)C2)cn1 (configuration not stated),12µM*,6%,-1%,0%
CCc1ccc(OCC(=O)NC(NC(=S)Nc2ccccc2)C(Cl)(Cl)Cl)cc1 (configuration not stated),0%,3%,13µM*,-9%
COc1ccc(C(C(=O)NC(C)(C)C)N(C(=O)CNC(=O)c2cccs2)c2cccnc2)cc1OC (configuration not stated),?,-3%,20%,0%
CCCc1nc(SCc2ccccn2)c2c(=O)n(C)c(=O)n(C)c2n1,-14%,-84%,nt,2%
CCN(CC)CCNC(=O)c1cn(CC)c2cc(N3CCN(C(=O)c4ccco4)CC3)c(F)cc2c1=O,-24%,-5%,-18%,0%
NS(=O)(=O)c1ccc(NC(=O)c2cc(-c3cc(Cl)ccc3O)n[nH]2)cc1,?,6%,?,4%
CCOc1ccc(/C=N/NC(=O)c2ccc(CSc3nc4ccccc4[nH]3)cc2)cc1,0%,?,6%,-6%
N#Cc1ccc(CN2CCN(C(=O)CCNS(=O)(=O)c3ccc(F)c(Cl)c3)CC2)cc1,?,nt,-22%,-3%
CC(C)N=C(N)N=C(N)Nc1ccc(Cl)cc1,0.33µM*,nt,1.2µM*,nt
Cc1ccc(S(=O)(=O)N(C)C)cc1NC(=O)COC(=O)Cc1cccs1,-6%,nt,?,1%
CCCCC[C@H]1CN(Cc2ccccc2)C(=O)[C@@H]1CC(=O)NCc1ccccc1,?,-70%,-6%,0%
SMILES,Pf growth 96h,NS1 inh,Pf growth 48h,SARS PLP yeast
Fc1ccc(CNc2nc(-c3cccnc3)nc3ccccc23)cc1,?,-38%,12µM*,-13%
O=C(O)c1ccccc1-c1ccc(C=C2C(=O)N(c3ccccc3)C(=S)N(c3ccccc3)C2=O)o1,12µM*,22%,24%,0%
COc1ccc(/C(C)=N/NC(=O)CNC(=O)/C=C\c2ccccc2)c(OC)c1,32%,-5%,9%,-5%
Cc1ccc(C(=O)N/C(=C\c2ccc(-c3ccccc3[N+](=O)[O-])o2)C(=O)NCCN(C)C)cc1,?,-13%,1.5µM*,-6%
COc1ccc(C2=NS(=O)(=O)N(C)C(C(=O)NCc3ccc(F)cc3)=C2)cc1OC,54%,17%,-1%,8%
COc1ccc(NC2=NC3(CCCCC3)N=C(N)N2)cc1,?,?,0.93µM*,1%
CC1CC(C)CN(C(=O)c2ccc3c(c2)N(Cc2ccccc2)CCS3)C1 (configuration not stated),?,-101%,nt,-27%
N=c1ccn(Cc2cccc(Cl)c2)cc1,?,1%,2.6µM*,5%
CCOC(=O)c1oc2ccccc2c1NC(=O)c1ccc(S(=O)(=O)N2CCCC2)cc1,?,5%,8%,-1%
Cc1ccc(C(=O)Nc2ccc(N3CCOCC3)cc2N2CCOCC2)cc1,?,3%,16%,?
CC(C)[C@H](NC(=O)[C@@H]1Cc2ccccc2CN1)C(=O)Nc1ccc2c(c1)OCO2,?,1%,?,-4%
CCOC(=O)C1CCN(C(=O)COC(=O)CSc2ccc(C(N)=O)cc2[N+](=O)[O-])CC1,43%,5%,29%,8%
Cc1ccccc1-n1c(SCc2cc(=O)n3ccccc3n2)nc2[nH]ncc2c1=O,13µM*,1%,?,-5%
Cc1cccc(C(=O)NC(NCCc2ccccc2)C(Cl)(Cl)Cl)c1 (configuration not stated),3.7µM*,?,?,1%
CCCn1c(=N)n(CC(O)COc2ccc(C)cc2)c2ccccc21 (configuration not stated),5.2µM*,-1%,2.1µM*,0%
COc1ccc(CC(=O)N2CCN=C2SCc2cccc([N+](=O)[O-])c2)cc1,?,nt,10µM*,0%
N=c1ccn(Cc2c(Cl)cccc2Cl)cc1,?,2%,?,0%
Nc1cccc(OCc2nc(N)nc(N)c2-c2ccc(Cl)cc2)c1,nt,13%,nt,nt
Cc1cccc(OC2CCN(Cc3nc(CC4CC4)no3)CC2)c1,4.7µM*,-3%,9%,0%
O[C@@H]1[C@@H](OCc2ccccc2)OC[C@H](O)[C@@H]1O,nt,-11%,nt,nt
COC(=O)CCC(=O)OC1(C)C(=O)C=C2C=C(C3CC3)N(CCCOC(C)C)C=C2C1=O (configuration not stated),1.9µM*,0%,10µM*,-3%
O=C(CSc1ccc2nnc(-c3ccccn3)n2n1)Nc1ccccc1F,-31%,-4%,9.3µM*,9%
COc1cc(C(C)=O)ccc1OCC(O)CNCC(O)c1ccccc1 (configuration not stated),-8%,0%,nt,2%
COc1ccc(-c2nnn(CC#N)n2)cc1OC,nt,-1%,13%,6%
O=S(=O)(Nc1nccs1)c1ccc([As](=O)(O)O)cc1,nt,0%,nt,nt
O=C(NCC1CCCO1)c1ccc(COCC(F)(F)C(F)F)cc1 (configuration not stated),nt,4%,33%,5%
Cn1c(=O)c2c(SCc3ccccn3)nc(CC(C)(C)C)nc2n(C)c1=O,?,-17%,12µM*,2%
CCCNC(=O)c1ccc2c(=O)c(O)c(-c3ccc(F)cc3)[nH]c2c1,?,-2%,-9%,13µM*
